# Test results reported in PubChem BioAssay (Tox21).
# Where “and” joins values, the source holds several entries; their conditions need not be identical. Identical values can stand only once. Results filed as inconclusive are left out. A call without a number means that no potency is given here. Some structures have more than one record in an assay (separate samples or runs), and their calls can disagree. Calls of active or inactive are those of the source. The call rests on the fitted dose curve; in most records, active means well fitted curve in the direction sought with a large enough effect in the repeat runs; inconclusive means weak or mixed curves; inactive means no such curve, though single readings can be large; an effect the other way counts as inactive or inconclusive.
# What was measured:
# [1] = Caspase-3/7 induction in HepG2 cells by small molecules, qHTS assay (AID 1346978); further: nearly all actives have a fitted effect of over 15% in size
# Procedure, shortened: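 Caspase-3/7 induction was measured by Caspase-Glo 3/7 luminescence (30 min, room temperature) after a 17 hr compound exposure of wild-type HepG2 cells seeded at 2,000 per well and pre-incubated 5 hr.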
# [2] = Caspase-3/7 induction in CHO-K1 cells by small molecules, qHTS cell viability counter screen (AID 1346979); further: nearly all actives have a fitted effect of over 35% in size; further: potency means the concentration at half of the fitted maximal effect
# Procedure, shortened: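 CHO-K1 wt, 1,500 cells/well; 5hr pre-incubation 37C/5% CO2; compound pin transfer (DMSO); 16hr exposure; CellTiter-Fluor added, 1hr, fluorescence read.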
# [3] = Caspase-3/7 induction in CHO-K1 cells by small molecules, qHTS assay (AID 1346980); further: nearly all actives have a fitted effect of over 15% in size; further: potency means the concentration at half of the fitted maximal effect
# Procedure, shortened: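 Luminescent Caspase-Glo 3/7 read (30min, room temperature) quantified apoptosis induction. Cells were wild-type CHO-K1, treated with compound for 17hr at 37 C and 5% CO2.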
# [4] = Caspase-3/7 induction in HepG2 cells by small molecules, qHTS cell viability counter screen (AID 1346981); further: nearly all actives have a fitted effect of over 30% in size; further: potency means the concentration at half of the fitted maximal effect; on activity change, negative = cytotoxicity: series mostly up to about 92 µM
# Procedure, shortened: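 Steps: seed 2,000 HepG2 cells per well; incubate 5 hr at 37 C; pin-add compounds in DMSO; incubate 16 hr; add CellTiter-Fluor; after 1 hr at 37 C and 5% CO2, read fluorescence.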
# [5] = molecular target: Nuclear receptor subfamily 1 group I member 2 (Homo sapiens) (UniProt O75469); experiment: Human pregnane X receptor (PXR) small molecule agonists, qHTS assay (AID 1346982); further: nearly all actives have a fitted effect of over 35% in size; further: potency means the concentration at half of the fitted maximal effect
# Nuclear receptor subfamily 1 group I member 2 (Homo sapiens), sequence (O75469 whole entry, looked up): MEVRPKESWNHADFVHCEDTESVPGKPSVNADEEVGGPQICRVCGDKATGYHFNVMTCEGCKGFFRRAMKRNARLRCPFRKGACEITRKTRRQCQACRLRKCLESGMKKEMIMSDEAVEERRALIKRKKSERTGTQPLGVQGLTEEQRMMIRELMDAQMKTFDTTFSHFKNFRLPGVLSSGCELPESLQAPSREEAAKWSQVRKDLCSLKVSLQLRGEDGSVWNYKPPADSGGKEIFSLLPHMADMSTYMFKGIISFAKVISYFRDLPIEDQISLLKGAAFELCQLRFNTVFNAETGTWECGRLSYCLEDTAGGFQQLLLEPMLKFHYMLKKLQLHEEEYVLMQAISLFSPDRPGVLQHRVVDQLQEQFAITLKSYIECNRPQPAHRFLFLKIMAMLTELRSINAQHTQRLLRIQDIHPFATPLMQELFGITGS
# Procedure, shortened: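 Agonist mode qHTS: PXR-Luc HepG2 cells plated 5 hr before DMSO-dissolved compounds were pinned in, cultured 24 hr at 37 C, 5% CO2; ONE-Glo luminescence readout.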
# [6] = molecular target: Cytochrome P450 2D6 (Homo sapiens) (UniProt P10635); experiment: Cytochrome P450 Family 2 Subfamily D Member 6 (CYP2D6) small molecule antagonists: luciferase reporter qHTS assay (AID 1671196); further: nearly all actives have a fitted effect of over 50% in size; further: potency means the concentration at half of the fitted maximal effect; on activity change, negative = inhibition: series mostly up to about 120 µM
# Cytochrome P450 2D6 (Homo sapiens), sequence (P10635 whole entry, looked up): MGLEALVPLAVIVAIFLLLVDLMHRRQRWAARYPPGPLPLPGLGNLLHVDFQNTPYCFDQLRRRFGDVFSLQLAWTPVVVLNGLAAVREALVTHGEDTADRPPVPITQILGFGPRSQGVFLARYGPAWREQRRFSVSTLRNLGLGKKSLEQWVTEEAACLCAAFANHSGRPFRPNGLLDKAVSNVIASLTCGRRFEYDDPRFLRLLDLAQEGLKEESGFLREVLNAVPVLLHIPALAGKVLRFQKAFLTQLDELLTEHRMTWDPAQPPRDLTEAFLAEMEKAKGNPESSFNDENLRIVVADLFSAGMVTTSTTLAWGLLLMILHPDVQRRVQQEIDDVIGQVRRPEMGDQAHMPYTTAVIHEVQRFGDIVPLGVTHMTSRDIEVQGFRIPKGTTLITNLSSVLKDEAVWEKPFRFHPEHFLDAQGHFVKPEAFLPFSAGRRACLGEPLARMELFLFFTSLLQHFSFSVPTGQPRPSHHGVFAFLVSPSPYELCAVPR
# Procedure, shortened: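 P450-Glo format: CYP2D6 converts a proluciferin substrate to luciferin in an NADPH-driven reaction lasting 1 h at room temperature. Light output, proportional to CYP2D6 activity, reflects interference by test chemicals.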
# [7] = molecular target: Cytochrome P450 2C19 (Homo sapiens) (UniProt P33261); experiment: Cytochrome P450 Family 2 Subfamily C Member 19 (CYP2C19) small molecule antagonists: luciferase reporter qHTS assay (AID 1671197); further: nearly all actives have a fitted effect of over 65% in size; further: potency means the concentration at half of the fitted maximal effect; on activity change, negative = inhibition: series mostly up to about 120 µM
# Cytochrome P450 2C19 (Homo sapiens), sequence (P33261 whole entry, looked up): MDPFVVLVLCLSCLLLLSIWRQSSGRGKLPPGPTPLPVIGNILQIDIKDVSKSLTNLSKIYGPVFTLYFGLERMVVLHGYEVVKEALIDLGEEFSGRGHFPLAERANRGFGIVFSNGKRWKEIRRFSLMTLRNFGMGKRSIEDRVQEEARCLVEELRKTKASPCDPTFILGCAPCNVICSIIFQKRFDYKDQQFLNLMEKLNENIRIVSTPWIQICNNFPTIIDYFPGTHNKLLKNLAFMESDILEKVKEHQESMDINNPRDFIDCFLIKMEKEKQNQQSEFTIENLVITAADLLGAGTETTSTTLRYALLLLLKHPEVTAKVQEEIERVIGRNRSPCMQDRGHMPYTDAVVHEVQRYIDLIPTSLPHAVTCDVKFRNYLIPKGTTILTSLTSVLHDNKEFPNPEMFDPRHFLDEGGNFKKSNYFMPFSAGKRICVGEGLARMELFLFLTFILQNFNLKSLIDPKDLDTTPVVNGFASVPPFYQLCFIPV
# Procedure, shortened: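 Compounds were tested on CYP2C19 activity via proluciferin conversion to luciferin. The 37C, 1 h reaction followed NADPH addition; detection reagent stopped it.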
# [8] = molecular target: Cytochrome P450 2C9 (Homo sapiens) (UniProt P11712); experiment: Cytochrome P450 Family 2 Subfamily C Member 9 (CYP2C9) small molecule antagonists: luciferase reporter qHTS assay (AID 1671198); further: nearly all actives have a fitted effect of over 50% in size; further: potency means the concentration at half of the fitted maximal effect; on activity change, negative = inhibition: series mostly up to about 120 µM
# Cytochrome P450 2C9 (Homo sapiens), sequence (P11712 whole entry, looked up): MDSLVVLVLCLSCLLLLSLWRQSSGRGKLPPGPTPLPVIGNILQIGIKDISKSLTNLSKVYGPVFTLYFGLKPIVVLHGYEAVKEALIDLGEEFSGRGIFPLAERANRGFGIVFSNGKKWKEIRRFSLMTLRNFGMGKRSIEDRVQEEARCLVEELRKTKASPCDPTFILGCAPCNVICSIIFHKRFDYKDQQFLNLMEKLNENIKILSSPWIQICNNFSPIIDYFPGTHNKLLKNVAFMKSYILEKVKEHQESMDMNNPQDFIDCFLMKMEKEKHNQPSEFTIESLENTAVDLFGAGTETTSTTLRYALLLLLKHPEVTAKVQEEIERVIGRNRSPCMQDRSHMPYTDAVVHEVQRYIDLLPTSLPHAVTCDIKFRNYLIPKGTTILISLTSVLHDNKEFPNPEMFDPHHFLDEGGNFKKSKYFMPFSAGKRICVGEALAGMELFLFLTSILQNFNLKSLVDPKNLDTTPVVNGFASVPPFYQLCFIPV
# Procedure, shortened: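 Enzyme-substrate mix preincubated with compound 10 min at room temperature; reaction started with NADPH regeneration solution, 1 h 37C. Luminescent luciferin product read after 20 min detection reagent.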
# [9] = molecular target: Cytochrome P450 1A2 (Homo sapiens) (UniProt P05177); experiment: Cytochrome P450 Family 1 Subfamily A Member 2 (CYP1A2) small molecule antagonists: luciferase reporter qHTS assay (AID 1671199); further: nearly all actives have a fitted effect of over 50% in size; further: potency means the concentration at half of the fitted maximal effect; on activity change, negative = inhibition: series mostly up to about 120 µM
# Cytochrome P450 1A2 (Homo sapiens), sequence (P05177 whole entry, looked up): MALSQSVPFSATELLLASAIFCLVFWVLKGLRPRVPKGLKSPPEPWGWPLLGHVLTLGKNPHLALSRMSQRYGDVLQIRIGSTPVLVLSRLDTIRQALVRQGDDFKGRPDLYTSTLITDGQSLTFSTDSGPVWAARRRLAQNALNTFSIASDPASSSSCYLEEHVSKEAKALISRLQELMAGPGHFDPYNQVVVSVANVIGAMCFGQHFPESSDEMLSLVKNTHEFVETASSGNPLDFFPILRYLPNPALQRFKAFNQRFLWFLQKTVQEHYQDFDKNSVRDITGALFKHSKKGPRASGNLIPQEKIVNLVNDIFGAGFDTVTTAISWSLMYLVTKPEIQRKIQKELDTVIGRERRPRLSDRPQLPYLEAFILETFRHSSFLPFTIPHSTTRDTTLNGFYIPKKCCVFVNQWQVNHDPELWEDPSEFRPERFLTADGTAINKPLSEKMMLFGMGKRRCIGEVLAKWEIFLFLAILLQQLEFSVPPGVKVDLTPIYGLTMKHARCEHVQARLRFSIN
# Procedure, shortened: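 Inhibition of CYP1A2 conversion of proluciferin to luciferin, detected by luminescence. Reaction run 1 h at room temperature with NADPH regeneration after brief compound preincubation.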
# [10] = molecular target: Voltage-gated inwardly rectifying potassium channel KCNH2 (Homo sapiens) (UniProt Q12809); experiment: Human Ether-a-go-go-Related Gene (hERG) channel small molecule antagonists: fluorescence cell-based qHTS assay (AID 1671200);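 further: hERG-expressing U2OS cells given a thallium stimulus after FluxOR II dye loading; series mostly up to about 77 µM; nearly all actives have a fitted effect of over 50% in size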
# Voltage-gated inwardly rectifying potassium channel KCNH2 (Homo sapiens), sequence (Q12809 whole entry, looked up): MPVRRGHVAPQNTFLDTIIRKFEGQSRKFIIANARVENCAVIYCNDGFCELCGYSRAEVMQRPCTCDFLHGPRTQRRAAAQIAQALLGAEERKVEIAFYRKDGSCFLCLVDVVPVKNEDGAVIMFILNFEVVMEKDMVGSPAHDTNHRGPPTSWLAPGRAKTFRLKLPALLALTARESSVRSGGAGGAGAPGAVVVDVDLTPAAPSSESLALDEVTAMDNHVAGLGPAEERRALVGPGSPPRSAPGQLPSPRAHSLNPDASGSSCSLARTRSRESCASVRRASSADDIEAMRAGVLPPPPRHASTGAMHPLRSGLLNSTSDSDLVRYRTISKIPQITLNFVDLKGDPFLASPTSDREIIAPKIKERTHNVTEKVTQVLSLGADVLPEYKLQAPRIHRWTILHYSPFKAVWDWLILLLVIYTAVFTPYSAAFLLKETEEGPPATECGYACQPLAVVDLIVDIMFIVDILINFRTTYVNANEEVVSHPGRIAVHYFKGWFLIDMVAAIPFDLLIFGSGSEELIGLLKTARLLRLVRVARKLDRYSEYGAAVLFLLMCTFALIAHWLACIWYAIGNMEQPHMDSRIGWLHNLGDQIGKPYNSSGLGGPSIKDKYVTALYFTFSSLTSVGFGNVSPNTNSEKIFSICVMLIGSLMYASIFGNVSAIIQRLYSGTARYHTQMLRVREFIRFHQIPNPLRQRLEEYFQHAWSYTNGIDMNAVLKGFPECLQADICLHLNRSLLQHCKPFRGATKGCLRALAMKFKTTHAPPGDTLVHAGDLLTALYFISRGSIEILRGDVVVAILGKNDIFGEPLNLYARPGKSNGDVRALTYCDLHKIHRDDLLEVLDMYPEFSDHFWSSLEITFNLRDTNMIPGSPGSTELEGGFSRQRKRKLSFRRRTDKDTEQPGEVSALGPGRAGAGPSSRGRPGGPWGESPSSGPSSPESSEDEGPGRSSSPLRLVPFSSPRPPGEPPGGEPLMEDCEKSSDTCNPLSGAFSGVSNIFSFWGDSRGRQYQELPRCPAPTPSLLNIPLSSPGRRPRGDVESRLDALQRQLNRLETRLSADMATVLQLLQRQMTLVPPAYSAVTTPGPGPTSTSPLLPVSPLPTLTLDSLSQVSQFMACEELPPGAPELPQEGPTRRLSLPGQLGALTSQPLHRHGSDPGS
# Procedure, shortened: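 Read-out: thallium influx as a surrogate for potassium, tracked as fluorescence (480 nm ex/540 nm em) every second for 2 min after Stimulus Buffer addition in dye-loaded hERG-U2OS cells.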
# [11] = molecular target: Cytochrome P450 3A4 (Homo sapiens) (UniProt P08684); experiment: Cytochrome P450 Family 3 Subfamily A Member 4 (CYP3A4) small molecule antagonists: luciferase reporter qHTS assay (AID 1671201); further: nearly all actives have a fitted effect of over 50% in size; further: potency means the concentration at half of the fitted maximal effect; on activity change, negative = inhibition: series mostly up to about 120 µM
# Cytochrome P450 3A4 (Homo sapiens), sequence (P08684 whole entry, looked up): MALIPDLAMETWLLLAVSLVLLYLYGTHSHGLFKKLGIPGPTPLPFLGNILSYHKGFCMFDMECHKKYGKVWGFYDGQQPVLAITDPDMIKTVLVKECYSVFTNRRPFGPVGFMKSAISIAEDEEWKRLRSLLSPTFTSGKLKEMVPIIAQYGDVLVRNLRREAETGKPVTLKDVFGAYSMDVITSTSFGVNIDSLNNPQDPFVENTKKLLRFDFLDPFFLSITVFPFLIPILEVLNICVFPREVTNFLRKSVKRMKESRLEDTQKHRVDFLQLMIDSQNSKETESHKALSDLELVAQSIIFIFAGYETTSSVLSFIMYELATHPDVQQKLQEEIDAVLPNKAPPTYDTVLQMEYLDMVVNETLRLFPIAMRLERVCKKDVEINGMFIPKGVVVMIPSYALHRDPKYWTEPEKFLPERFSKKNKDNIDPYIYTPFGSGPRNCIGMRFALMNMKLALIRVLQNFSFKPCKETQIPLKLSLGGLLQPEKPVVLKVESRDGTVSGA
# Procedure, shortened: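 Luminescent readout (RLU) proportional to CYP3A4 activity, from luciferin generated off a proluciferin substrate. Enzyme–substrate mix plus compound 10 min at room temp, NADPH regeneration 1 h, detection reagent 20 min.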
structure (smiles),measurement,setting,value
O=C(O)Cn1cnnn1,Potency,[1],inactive
same,Potency,[2],inactive
same,Potency,[3],inactive
same,Potency,[4],inactive
same,Potency,[5],inactive
same,Potency,[6],inactive
same,Potency,[7],inactive
same,Potency,[8],inactive
same,Potency,[9],inactive
same,Potency,[10],inactive
CCc1ccc(C(c2ccc(CC)cc2)C(Cl)Cl)cc1,Potency,[1],inactive
same,Potency,[2],inactive
same,Potency,[3],inactive
same,Potency,[4],inactive
same,Potency,[5],31.1 µM (active) and 24.3 µM (active)
same,Potency,[6],inactive
same,Potency,[7],6.43 µM (active) and 3.56 µM (active)
same,Potency,[8],14.4 µM (active) and 12.6 µM (active)
same,Potency,[9],40.6 µM (active)
same,Potency,[10],inactive
same,Potency,[11],inactive
CCCCCCCCCCCCCCCCCl,caspase activation,[1],-0.588% [at 19 µM] (inactive)
same,"activity change, negative = cytotoxicity",[2],-2.27% [at 19 µM] (inactive)
same,caspase-3/7 activation,[3],-1.24% [at 19 µM] (inactive)
same,"activity change, negative = cytotoxicity",[4],-0.832% [at 19 µM] (inactive)
same,activation,[5],-2.47% [at 19 µM] (inactive)
same,"activity change, negative = inhibition",[6],0.322% [at 23.6 µM] (inactive)
same,"activity change, negative = inhibition",[7],-0.542% [at 23.6 µM] (inactive)
same,"activity change, negative = inhibition",[8],1.72% [at 23.6 µM] (inactive)
same,Potency,[9],inactive
same,"activity change, negative = inhibition",[10],-0.466% [at 15.8 µM] (inactive)
same,"activity change, negative = inhibition",[11],3.48% [at 23.6 µM] (inactive)
CC(C)CCOCc1ccccc1,Potency,[1],inactive
same,Potency,[2],inactive
same,Potency,[3],inactive
same,Potency,[4],inactive
same,Potency,[5],inactive
same,Potency,[6],inactive
same,Potency,[7],inactive
same,Potency,[8],inactive
same,Potency,[10],inactive
same,Potency,[11],inactive
OCCN1CCNCC1,Potency,[1],inactive
same,Potency,[2],inactive
same,Potency,[3],inactive
same,Potency,[4],inactive
same,Potency,[5],inactive
same,Potency,[6],inactive
same,Potency,[7],inactive
same,Potency,[8],inactive
same,Potency,[9],inactive
same,Potency,[10],inactive
Cc1cccc([N+](=O)[O-])c1C(=O)O,Potency,[1],inactive
same,Potency,[2],inactive
same,Potency,[3],inactive
same,Potency,[4],inactive
same,Potency,[5],inactive
same,Potency,[6],63.4 µM (active)
same,Potency,[7],inactive
same,Potency,[8],inactive
same,Potency,[10],inactive
same,Potency,[11],inactive
c1cc(C(c2ccc(OCC3CO3)cc2)C(c2ccc(OCC3CO3)cc2)c2ccc(OCC3CO3)cc2)ccc1OCC1CO1 (stereo unspecified),Potency,[1],inactive
same,Potency,[2],inactive
same,Potency,[3],28.3 µM (active)
same,Potency,[4],inactive
same,Potency,[5],40 µM (active) and 7.69 µM (active)
same,Potency,[6],46.5 µM (active) and inactive
same,Potency,[7],104 µM (active) and 56.4 µM (active)
same,Potency,[8],10.4 µM (active) and 22.4 µM (active)
same,Potency,[9],inactive
same,Potency,[10],inactive
same,Potency,[11],inactive
NCCO,Potency,[1],inactive
same,Potency,[2],inactive
same,Potency,[3],inactive
same,Potency,[4],inactive
same,Potency,[5],27.3 µM (active)
same,Potency,[6],inactive and 5.03 µM (active)
same,Potency,[7],inactive and 11.2 µM (active)
same,Potency,[8],inactive and 31.7 µM (active)
same,Potency,[9],9.47 µM (active)
same,Potency,[10],inactive
same,Potency,[11],inactive
Nc1cc(S(=O)(=O)O)cc2cc(S(=O)(=O)O)cc(O)c12,Potency,[1],inactive
same,Potency,[2],43.1 µM (active) and 61.1 µM (active)
same,Potency,[3],inactive
same,Potency,[4],54.5 µM (active)
same,Potency,[5],inactive
same,Potency,[6],35.6 µM (active)
same,Potency,[7],19.9 µM (active) and 22.4 µM (active)
same,Potency,[8],39.9 µM (active)
same,Potency,[9],inactive and 39.9 µM (active)
same,Potency,[10],inactive
same,Potency,[11],inactive
Nc1ccc(O)cc1,Potency,[1],inactive
same,Potency,[2],56.6 µM (active)
same,Potency,[3],inactive
same,Potency,[4],56.6 µM (active) and inactive
same,Potency,[5],inactive
same,Potency,[6],37 µM (active)
same,Potency,[7],20.8 µM (active) and 34.7 µM (active)
same,Potency,[8],26.2 µM (active) and 34.7 µM (active)
same,Potency,[10],inactive
NC(N)=Nc1nc(CSCC/C(N)=N/S(N)(=O)=O)cs1,Potency,[1],inactive
same,Potency,[2],inactive
same,Potency,[3],inactive
same,Potency,[4],inactive
same,Potency,[5],inactive
same,Potency,[6],inactive
same,Potency,[7],inactive
same,Potency,[8],inactive
same,Potency,[9],inactive
same,Potency,[11],inactive
C[N+]1([O-])CCOCC1,Potency,[1],inactive
same,Potency,[2],inactive
same,Potency,[3],inactive
same,Potency,[4],inactive
same,Potency,[5],inactive
same,Potency,[6],inactive
same,Potency,[7],39.8 µM (active)
same,Potency,[9],31.6 µM (active)
same,Potency,[10],inactive
same,Potency,[11],inactive
CCC(=O)/C=C/C1C(C)=CCCC1(C)C (stereo unspecified),Potency,[1],inactive
same,Potency,[2],inactive
same,Potency,[3],inactive
same,Potency,[4],inactive
same,Potency,[5],34.5 µM (active)
same,Potency,[6],inactive
same,Potency,[7],44.9 µM (active) and 15.9 µM (active)
same,Potency,[8],31.7 µM (active)
same,Potency,[9],inactive and 25.2 µM (active)
same,Potency,[10],inactive
same,Potency,[11],71.2 µM (active) and 20 µM (active)
CC(=O)OCCOCCOCCOC(C)=O,Potency,[1],inactive
same,Potency,[2],inactive
same,Potency,[3],inactive
same,Potency,[4],inactive
same,Potency,[5],inactive
same,Potency,[6],inactive
same,Potency,[7],78.7 µM (active) and inactive
same,Potency,[8],inactive
same,Potency,[9],inactive
same,Potency,[10],inactive
same,Potency,[11],inactive
